According to PubChem BioAssay (EPA / NIEHS):
The source made the active and inactive calls. Rule for the calls: active = hit-call score of the fitted dose curve at least 0.9, where 1 is the maximum; inactive = score below 0.9.

Experiment: ATG_TAL_CIS: Attagene CIS-FACTORIAL HepG2 Assay for human TAL Basal Promoter (AID 2282966);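 note: background control endpoint measuring basal TAL promoter reporter mRNA not a specific factor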
Details: HepG2 Attagene cis-factorial TAL promoter reporter; actives raise or lower the signal
In short: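 In this cell-based multiplex, HepG2 liver cells bearing cis-promoter reporter constructs are dosed for 24 hours. Total RNA is reverse-transcribed and amplified, labelled fragments are sized by capillary electrophoresis, and signal changes are fitted bidirectionally versus DMSO.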
With `CC(C)=CCC/C(C)=C/CO` the outcome was “inactive”. In the case of `CC(C)CCO`, the outcome is reported as “inactive”. In the case of `C=CCCCCCCCCC(=O)O`, the outcome is reported as “inactive”. For `O=C1OC(=O)C2C3C=CC(C3)C12` (stereo not drawn), the outcome was “inactive”. For `Nc1cccc(N)c1`, the outcome was “inactive”. With `O=C(O)c1cccc(Oc2ccccc2)c1` the outcome was “inactive”. With `CC[C@H]1OC(=O)[C@H](C)[C@@H](O[C@H]2C[C@@](C)(OC)[C@@H](O)[C@H](C)O2)[C@H](C)[C@@H](O[C@@H]2O[C@H](C)C[C@H](N(C)C)[C@H]2O)[C@](C)(O)C[C@@H](C)C(=O)[C@H](C)[C@@H](O)[C@]1(C)O` the outcome was “inactive”. For `CC1(C)C(=O)N(Br)C(=O)N1Br`, the outcome was “inactive”. In the case of `COc1ccc(/C=C/S(=O)(=O)NC(=O)c2ccc(C)cc2Cl)cc1`, the outcome is reported as “inactive”. With `COC(=O)CC(=O)OC` the outcome was “inactive”. For `CCC(C)(C)C(=O)O[C@H]1C[C@@H](C)C=C2C=C[C@H](C)[C@H](CC[C@@H]3C[C@@H](O)CC(=O)O3)[C@H]21`, the outcome was “inactive”. With `CN(C)c1ccc(Cc2ccc(N(C)C)cc2)cc1` the outcome was “inactive”. With `CCOC(=O)c1ccc(C2CCC(NC[C@H](O)COc3ccc(O)c(NS(C)(=O)=O)c3)CC2)cc1` (stereo partly drawn) the outcome was “inactive”. With `COCCOc1cc2cc(C(=O)NC3CCN(C(C)C)CC3)n(CC(=O)Nc3ccc(Cl)cn3)c2cn1` the outcome was “inactive”. For `COC(=O)c1ccccc1O`, the outcome was “inactive”. With `O=P(OC(CCl)CCl)(OC(CCl)CCl)OC(CCl)CCl` the outcome was “inactive”. In the case of `COc1ccc(-n2nc(C(F)F)cc2-c2ccc(S(C)=O)cc2)cc1` (stereo not drawn), the outcome is reported as “inactive”. For `CC(C)=CCCC(C)=CC=O`, the outcome was “inactive”. With `Cn1c(=O)cc(Oc2ccc(F)cc2F)c2cnc(NCC(C)(C)O)nc21` the outcome was “inactive”. With `CCCCCCCCO` the outcome was “inactive”. In the case of `CC[C@H](C)C(=O)O[C@H]1C[C@@H](C)C=C2C=C[C@H](C)[C@H](CC[C@@H]3C[C@@H](O)CC(=O)O3)[C@H]21`, the outcome is reported as “inactive”. With `CCCCCCc1ccc(O)cc1O` the outcome was “inactive”. In the case of `CCCN(C1CCN(C(=O)C2CCNCC2)CC1)[C@@H]1CCc2ccc(OC)cc2C1`, the outcome is reported as “inactive”. With `CCCCCCCCCCCCCCCO` the outcome was “inactive”. In the case of `O=C(CCCCCCCCc1cccnc1)N1CCC(C=C(c2ccccc2)c2ccccc2)CC1`, the outcome is reported as “inactive”. In the case of `CCOCCO`, the outcome is reported as “inactive”. For `O=c1[nH]c2ccc(S(=O)CCN3CCC(Cc4ccc(F)cc4)CC3)cc2o1` (stereo not drawn), the outcome was “inactive”. For `COc1ccc2sc(C(=O)Nc3nnn[nH]3)c(OC(C)C)c2c1`, the AC50 was 130 µM (active). In the case of `CCn1nc(Cc2ccccc2)cc1C1CCN(C[C@H]2C[C@H](N(C)[C@@H](C(=O)O)C(C)C)C[C@@H]2c2cccc(F)c2)CC1`, the outcome is reported as “inactive”.

Experiment: ATG_TGFb_CIS: Attagene CIS-FACTORIAL HepG2 Assay for human Transforming Growth Factor (TGF) (AID 2282967)
Details: HepG2 Attagene CIS TGFb reporter, mRNA transcription; actives raise or lower the signal
In short: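 Cells were dosed for 24 hours, after which total RNA was reverse-transcribed and reporter sequences amplified, labeled and sized by capillary electrophoresis. Activity was fitted in both directions against DMSO.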
For `CC(C)=CCC/C(C)=C/CO`, the outcome was “inactive”. In the case of `CC(C)CCO`, the outcome is reported as “inactive”. For `C=CCCCCCCCCC(=O)O`, the outcome was “inactive”. In the case of `O=C1OC(=O)C2C3C=CC(C3)C12` (stereo not drawn), the outcome is reported as “inactive”. For `Nc1cccc(N)c1`, the outcome was “inactive”. In the case of `O=C(O)c1cccc(Oc2ccccc2)c1`, the outcome is reported as “inactive”. With `CC[C@H]1OC(=O)[C@H](C)[C@@H](O[C@H]2C[C@@](C)(OC)[C@@H](O)[C@H](C)O2)[C@H](C)[C@@H](O[C@@H]2O[C@H](C)C[C@H](N(C)C)[C@H]2O)[C@](C)(O)C[C@@H](C)C(=O)[C@H](C)[C@@H](O)[C@]1(C)O` the outcome was “inactive”. With `CC1(C)C(=O)N(Br)C(=O)N1Br` the outcome was “inactive”. For `COc1ccc(/C=C/S(=O)(=O)NC(=O)c2ccc(C)cc2Cl)cc1`, the outcome was “inactive”. In the case of `COC(=O)CC(=O)OC`, the outcome is reported as “inactive”. With `CCC(C)(C)C(=O)O[C@H]1C[C@@H](C)C=C2C=C[C@H](C)[C@H](CC[C@@H]3C[C@@H](O)CC(=O)O3)[C@H]21` the outcome was “inactive”. In the case of `CN(C)c1ccc(Cc2ccc(N(C)C)cc2)cc1`, the AC50 is reported as 130 µM (active). With `CCOC(=O)c1ccc(C2CCC(NC[C@H](O)COc3ccc(O)c(NS(C)(=O)=O)c3)CC2)cc1` (stereo partly drawn) the outcome was “inactive”. In the case of `COCCOc1cc2cc(C(=O)NC3CCN(C(C)C)CC3)n(CC(=O)Nc3ccc(Cl)cn3)c2cn1`, the outcome is reported as “inactive”. For `COC(=O)c1ccccc1O`, the outcome was “inactive”. For `O=P(OC(CCl)CCl)(OC(CCl)CCl)OC(CCl)CCl`, the outcome was “inactive”. For `COc1ccc(-n2nc(C(F)F)cc2-c2ccc(S(C)=O)cc2)cc1` (stereo not drawn), the outcome was “inactive”. With `CC(C)=CCCC(C)=CC=O` the outcome was “inactive”. For `Cn1c(=O)cc(Oc2ccc(F)cc2F)c2cnc(NCC(C)(C)O)nc21`, the outcome was “inactive”. For `CCCCCCCCO`, the outcome was “inactive”. With `CC[C@H](C)C(=O)O[C@H]1C[C@@H](C)C=C2C=C[C@H](C)[C@H](CC[C@@H]3C[C@@H](O)CC(=O)O3)[C@H]21` the outcome was “inactive”. For `CCCCCCc1ccc(O)cc1O`, the outcome was “inactive”. For `CCCN(C1CCN(C(=O)C2CCNCC2)CC1)[C@@H]1CCc2ccc(OC)cc2C1`, the outcome was “inactive”. In the case of `CCCCCCCCCCCCCCCO`, the outcome is reported as “inactive”. In the case of `O=C(CCCCCCCCc1cccnc1)N1CCC(C=C(c2ccccc2)c2ccccc2)CC1`, the outcome is reported as “inactive”. With `CCOCCO` the outcome was “inactive”. With `O=c1[nH]c2ccc(S(=O)CCN3CCC(Cc4ccc(F)cc4)CC3)cc2o1` (stereo not drawn) the outcome was “inactive”. With `COc1ccc2sc(C(=O)Nc3nnn[nH]3)c(OC(C)C)c2c1` the outcome was “inactive”. With `CCn1nc(Cc2ccccc2)cc1C1CCN(C[C@H]2C[C@H](N(C)[C@@H](C(=O)O)C(C)C)C[C@@H]2c2cccc(F)c2)CC1` the outcome was “inactive”.
